# Results taken from paper PMC5540273 (PLoS ONE, 2017).
# Columns and labels:
# Conditions in all cases: concentration: 1 μM,replicates: in singlicate; n = 1
# RIOK1 = system: RIOK1
# RIOK2 = system: RIOK2
# RIOK3 = system: RIOK3
# RIPK1 = system: RIPK1
# RIPK2 = system: RIPK2
# RIPK4 = system: RIPK4
# RIPK5 = system: RIPK5
# ROCK1 = system: ROCK1
# ROCK2 = system: ROCK2
# ROS1 = system: ROS1
# 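Further: KINOMEscan kinase panel screen.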
Compound,%Inh (RIOK1) [%],%Inh (RIOK2) [%],%Inh (RIOK3) [%],%Inh (RIPK1) [%],%Inh (RIPK2) [%],%Inh (RIPK4) [%],%Inh (RIPK5) [%],%Inh (ROCK1) [%],%Inh (ROCK2) [%],%Inh (ROS1) [%]
Cc1n[nH]c2cc(Nc3ccnc(Nc4cccc(CN5CCOCC5)c4)n3)ccc12 [GW682569],100,84,96.5,4,79,62,0,27,1,57
Cn1ccc2ncnc(Oc3ccc(NC(=O)Nc4cncc(C(F)(F)F)c4)c(Cl)c3)c21,0,29,19,0,9,0,0,0,0,0
CS(=O)(=O)c1cccc(CNc2nc(Nc3ccc4c(c3)[C@@H]3C[C@@H]4CNC3=O)ncc2C(F)(F)F)c1,76,0,67,0,0,77,75,0,0,86
CC(=O)Nc1ccc(-c2cc3ncnc(SCC(=O)O)c3s2)cc1,8,0,15,0,0,2,14,0,0,6
Cc1ccc2c(-c3ccnc(Nc4ccc(C(F)(F)F)cc4)n3)cnn2n1 [GW819776],17,84,22,29,17,10,27,54,0,41
COc1cc2ncn(-c3cc(OCC4CCCCC4)c(C(N)=O)s3)c2cc1OC [GSK204559],90,5,67,2,0,0,0,0,0,9
COc1cc2nccc(Nc3ccc(Oc4ccccc4)cc3)c2cc1OC.Cl [GI261656],11,0,4,6,98.3,3,50,16,29,27
O=C(NCC1CC1)c1ccc(-c2cc(C(=O)NC3CC3)ccc2F)cc1 [GW810445],1,0,0,0,0,0,0,58,9,0
C[C@@H]1CNc2c(sc3ccc4nc(-c5ccncc5)ccc4c23)C(=O)N1,0,0,5,0,0,0,0,14,1,14
CCCC(=O)Nc1n[nH]c2ncccc12 [SB-601436],0,0,0,0,0,0,0,0,0,8
COC(=O)c1cccc(NC(=O)NC2CCN(c3ccnc(Nc4cc(OC)c(OC)c(OC)c4)n3)C2)c1 (stereo not drawn) [GSK1379767],70,0,67,23,24,26,0,24,20,30
O=C(Nc1cccc(Oc2ccc3nccn3n2)c1)Nc1cccc(C(F)(F)F)c1,0,0,0,5,12,0,0,3,0,0
Cn1cc(-c2cccc3c(N)c(C(N)=O)nnc23)cn1,36,52,60,3,3,37,17,11,20,6
O=c1[nH]cc(-c2ccc(O)cc2)c2sc(-c3ccncc3)cc12 [GSK1033723],1,14,6,26,16,0,5,10,18,0
O=C(Nc1n[nH]c2cc(-c3ccco3)ccc12)C1CC1 [SB-737447],81,10,79,13,0,36,3,0,0,2
CS(=O)(=O)Nc1ccc(-c2ccnc3[nH]ccc23)cc1 [GSK993273],98.6,67,93.9,0,18,30,0,98.5,98.4,9
O=C1NCCc2[nH]c(-c3ccncc3)cc21,35,20,30,4,4,56,24,97.9,95.4,21

Compound,%Inh (RIOK1) [%],%Inh (RIOK2) [%],%Inh (RIOK3) [%],%Inh (RIPK1) [%],%Inh (RIPK2) [%],%Inh (RIPK4) [%],%Inh (RIPK5) [%],%Inh (ROCK1) [%],%Inh (ROCK2) [%],%Inh (ROS1) [%]
Cn1ccc2ncnc(Oc3ccc(NC(=O)Nc4cc(C(C)(C)C)on4)c(Cl)c3)c21,2,29,1,15,83,12,11,3,0,46
CC(C)c1nc(-c2cccc(NS(=O)(=O)c3ccccc3)c2)c(-c2ccnc(Nc3ccc4c(c3)CN(C)CC4)n2)s1 [GSK1649598],18,0,24,0,98.7,36,8,0,0,0
COc1cccc(CNC(=O)NC2CCN(c3ccnc(Nc4cc(OC)c(OC)c(OC)c4)n3)C2)c1 (stereo not drawn) [GSK1379765],63,0,56,17,0,40,5,67,76,48
Cn1ccc2ncnc(Oc3ccc(NC(=O)Nc4cccc(C(F)(F)F)c4)c(F)c3)c21,0,0,23,23,52,0,0,0,0,53
COc1cc(Nc2nccc(N3CCC(NC(=O)c4cccc(C#N)c4)C3)n2)cc(OC)c1OC (stereo not drawn) [GSK1379751],90.2,0,89,0,25,32,0,10,35,9
Cn1ccc2ncnc(Oc3ccc(NC(=O)Nc4cnn(C(C)(C)C)c4)c(Cl)c3)c21,4,29,0,12,40,0,0,6,0,0
COc1cccc(C2=C(Nc3cccc(Cl)c3)C(=O)NC2=O)c1 [SB-341556],41,14,1,0,0,4,16,0,0,0
Cc1ccc(Nc2ccnc(Nc3ccc4c(c3)CS(=O)(=O)C4)n2)cc1O.Cl [GW579362],99.8,66,95.7,25,93.6,98.6,89,48,50,81
FC(F)(F)c1cc(Br)cc(Nc2nccc(-c3cnn4ncccc34)n2)c1 [GW810578],0,82,0,4,69,20,15,36,23,12
CN(c1cccc(CNc2nc(Nc3ccc4c(c3)CC(=O)N4)ncc2C(F)(F)F)c1)S(C)(=O)=O,78,19,70,3,0,0,16,0,17,89
NC(=O)Nc1sc(-c2ccc(F)cc2)cc1C(N)=O [GW789449],99.4,37,98.5,0,0,79,69,14,0,0
O=C(Nc1ccccc1)c1cccc(Oc2ccc3nccn3n2)c1,0,11,8,15,0,26,0,34,0,0
N#Cc1cccc(C(=O)NC2CCN(c3ccnc(Nc4ccc(F)cc4)n3)C2)c1 (stereo not drawn) [GSK1379708],24,0,0,0,0,6,0,0,0,13
NC(=O)c1ccc(-c2cc3ncnc(SCC(=O)O)c3s2)cc1,0,0,19,0,18,3,0,0,0,0
Cc1nnc(-c2ccc3occ(-c4ccc(S(C)=O)cc4)c3n2)o1 (stereo not drawn),0,0,7,0,0,0,0,0,0,0
CNC(=O)c1ccccc1Nc1nc(Nc2cccc(CS(C)(=O)=O)c2)ncc1C.O=CO [GSK1520489],97.9,89,91.8,21,30,98,65,89,75,90
